Assay results: PubChem BioAssay (NCI)
About 83,000 compounds went through this panel and 20% of them were active in at least one assay; those are over-represented in the sample as a whole.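 A percent growth of 40 corresponds to 60% growth inhibition; 0 means no net growth; -100 means all cells died. Active threshold: below 10.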 Active and inactive are the calls of the source.

Tests used:
Test in all cases: NCI-60 one-dose screen, 48 h (100 = growth as untreated, 0 = no growth, -100 = all killed)
Conditions in all cases: 10 µM unless noted
NCI-H23 lung = tested on: NCI-H23 lung
NCI-H226 lung = tested on: NCI-H226 lung
NCI-H322M lung = tested on: NCI-H322M lung
HOP-62 NSCLC = tested on: HOP-62 NSCLC
NCI-H460 lung = tested on: NCI-H460 lung
HOP-92 NSCLC = tested on: HOP-92 NSCLC
NCI-H522 lung = tested on: NCI-H522 lung
A549/ATCC NSCLC = tested on: A549/ATCC NSCLC
786-0 renal = tested on: 786-0 renal
COLO 205 colon = tested on: COLO 205 colon
DU-145 prostate = tested on: DU-145 prostate
K-562 leukemia = tested on: K-562 leukemia
MALME-3M melanoma = tested on: MALME-3M melanoma
MDA-MB-231 breast = tested on: MDA-MB-231 breast
RXF 393 renal = tested on: RXF 393 renal
SF-268 CNS = tested on: SF-268 CNS
SF-295 CNS = tested on: SF-295 CNS
SF-539 CNS = tested on: SF-539 CNS
UACC-257 melanoma = tested on: UACC-257 melanoma
M14 melanoma = tested on: M14 melanoma

Measured: growth

CC1(C)C(C(=O)c2cn(CCCCF)c3ccccc23)C1(C)C
inactive: NCI-H23 lung 85.4% | NCI-H226 lung 82.1% | NCI-H322M lung 112% | HOP-62 NSCLC 92.9% | NCI-H460 lung 103% | HOP-92 NSCLC 98% | NCI-H522 lung 56.9% | A549/ATCC NSCLC 78.5% | 786-0 renal 99.3% | COLO 205 colon 99.5% | DU-145 prostate 105% | K-562 leukemia 71.3% | MALME-3M melanoma 92.9% | MDA-MB-231 breast 94% | RXF 393 renal 84.5% | SF-268 CNS 98.8% | SF-295 CNS 91.5% | SF-539 CNS 93.2% | UACC-257 melanoma 81.1% | M14 melanoma 95%

Cc1cccc(N2CCN(C(C)C#N)CC2)c1 (stereo not given)
inactive: NCI-H23 lung 97.6% | NCI-H226 lung 96.6% | NCI-H322M lung 93.8% | HOP-62 NSCLC 107% | NCI-H460 lung 109% | HOP-92 NSCLC 91.4% | NCI-H522 lung 88.9% | A549/ATCC NSCLC 107% | 786-0 renal 90.3% | COLO 205 colon 105% | DU-145 prostate 107% | K-562 leukemia 98.4% | MALME-3M melanoma 102% | MDA-MB-231 breast 104% | RXF 393 renal 105% | SF-268 CNS 103% | SF-295 CNS 84.6% | SF-539 CNS 104% | UACC-257 melanoma 97.9% | M14 melanoma 105%

COc1cc(C=Nc2cc(Cl)cc(Cl)c2)ccc1N(CCCl)CCCl
inactive: NCI-H23 lung 80.1% | NCI-H226 lung 76.4% | NCI-H322M lung 92.8% | HOP-62 NSCLC 95.7% | NCI-H460 lung 13.7% | HOP-92 NSCLC 77.3% | A549/ATCC NSCLC 91.9% | 786-0 renal 107% | COLO 205 colon 76.9% | DU-145 prostate 98.2% | K-562 leukemia 84.6% | MALME-3M melanoma 74.9% | MDA-MB-231 breast 65.5% | RXF 393 renal 82% | SF-268 CNS 93% | SF-295 CNS 80.8% | SF-539 CNS 89.3% | UACC-257 melanoma 100% | M14 melanoma 92.2%
active: NCI-H522 lung -84.3%

N#C[Se]CCN1C(=O)c2ccccc2C1=O
active: HOP-92 NSCLC -3.49% | RXF 393 renal -9.88% | SF-295 CNS 6.62% | UACC-257 melanoma 7.13%
inactive: NCI-H23 lung 39.4% | NCI-H226 lung 36.3% | NCI-H322M lung 24.4% | HOP-62 NSCLC 26.4% | NCI-H460 lung 15.8% | NCI-H522 lung 20.2% | A549/ATCC NSCLC 30.6% | 786-0 renal 52% | COLO 205 colon 61.6% | DU-145 prostate 35.1% | K-562 leukemia 26.1% | MALME-3M melanoma 17.7% | MDA-MB-231 breast 55.9% | SF-268 CNS 20.2% | SF-539 CNS 33.4% | M14 melanoma 25.5%

CC(CO)NC1CCCCC1 (stereo not given)
inactive: NCI-H23 lung 103% | NCI-H226 lung 119% | NCI-H322M lung 102% | HOP-62 NSCLC 102% | NCI-H460 lung 108% | HOP-92 NSCLC 78% | NCI-H522 lung 103% | A549/ATCC NSCLC 102% | 786-0 renal 100% | COLO 205 colon 113% | DU-145 prostate 105% | K-562 leukemia 104% | MALME-3M melanoma 103% | MDA-MB-231 breast 91.2% | RXF 393 renal 114% | SF-268 CNS 108% | SF-295 CNS 113% | SF-539 CNS 91.8% | UACC-257 melanoma 104% | M14 melanoma 102%

COC(=O)[C@@H](C)C[C@H](Cc1ccccc1)NC(=O)c1nc([C@@H](C[C@H](C(C)C)N(C)C(=O)[C@@H](NC(=O)[C@H]2CCCCN2C)C(C)C)OC(C)=O)sc1C
inactive: NCI-H23 lung 35% | NCI-H226 lung 61.4% | NCI-H322M lung 36.3% | HOP-62 NSCLC 32.1% | A549/ATCC NSCLC 10.6% | MALME-3M melanoma 54% | RXF 393 renal 44.4% | SF-268 CNS 17.6% | SF-295 CNS 15.4% | UACC-257 melanoma 59.9%
active: NCI-H460 lung 4.31% | HOP-92 NSCLC 3.74% | NCI-H522 lung -12.8% | 786-0 renal 4.94% | COLO 205 colon -36.5% | DU-145 prostate 5.34% | K-562 leukemia 8.3% | MDA-MB-231 breast -11.6% | SF-539 CNS -16.5% | M14 melanoma -43.4%

C[C@]12CC[C@H]3[C@@H](CC4SC(N)=NC45C/C(=N/NC(N)=O)CC[C@]35C)[C@@H]1CCC2=O (stereo not given in full)
inactive: NCI-H226 lung 108% | NCI-H322M lung 52.4% | HOP-62 NSCLC 75.5% | HOP-92 NSCLC 46.6% | COLO 205 colon 35% | DU-145 prostate 31.1% | MDA-MB-231 breast 35.2% | SF-295 CNS 45.7% | SF-539 CNS 87.2% | UACC-257 melanoma 105%
active: NCI-H23 lung -44.3% | NCI-H460 lung -38.7% | NCI-H522 lung -18.6% | A549/ATCC NSCLC 0.923% | 786-0 renal -9.65% | K-562 leukemia -38.5% | MALME-3M melanoma 3.07% | RXF 393 renal 7.08% | SF-268 CNS -6.41% | M14 melanoma -51.1%
